PMC4336329 (PLoS ONE, 2015)
Screen size: about 310,000 compounds; about 14,000 (4.5%) showed an effect of 50% or more. The effect is printed as a negative number. The sample holds strong results, similar compounds and a random draw of the others, so the mix is not that of the screen.

Target: human ether-à-go-go-related gene (hERG) potassium channel (human, UniProt Q12809)
Experiment: primary screen, population patch clamp on CHO cells stably expressing hERG; higher = less effect of the substance
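Also: peak tail current of the secondary pulse compared with the same well before compound.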

human ether-à-go-go-related gene (hERG) potassium channel, sequence (Q12809 whole entry, looked up): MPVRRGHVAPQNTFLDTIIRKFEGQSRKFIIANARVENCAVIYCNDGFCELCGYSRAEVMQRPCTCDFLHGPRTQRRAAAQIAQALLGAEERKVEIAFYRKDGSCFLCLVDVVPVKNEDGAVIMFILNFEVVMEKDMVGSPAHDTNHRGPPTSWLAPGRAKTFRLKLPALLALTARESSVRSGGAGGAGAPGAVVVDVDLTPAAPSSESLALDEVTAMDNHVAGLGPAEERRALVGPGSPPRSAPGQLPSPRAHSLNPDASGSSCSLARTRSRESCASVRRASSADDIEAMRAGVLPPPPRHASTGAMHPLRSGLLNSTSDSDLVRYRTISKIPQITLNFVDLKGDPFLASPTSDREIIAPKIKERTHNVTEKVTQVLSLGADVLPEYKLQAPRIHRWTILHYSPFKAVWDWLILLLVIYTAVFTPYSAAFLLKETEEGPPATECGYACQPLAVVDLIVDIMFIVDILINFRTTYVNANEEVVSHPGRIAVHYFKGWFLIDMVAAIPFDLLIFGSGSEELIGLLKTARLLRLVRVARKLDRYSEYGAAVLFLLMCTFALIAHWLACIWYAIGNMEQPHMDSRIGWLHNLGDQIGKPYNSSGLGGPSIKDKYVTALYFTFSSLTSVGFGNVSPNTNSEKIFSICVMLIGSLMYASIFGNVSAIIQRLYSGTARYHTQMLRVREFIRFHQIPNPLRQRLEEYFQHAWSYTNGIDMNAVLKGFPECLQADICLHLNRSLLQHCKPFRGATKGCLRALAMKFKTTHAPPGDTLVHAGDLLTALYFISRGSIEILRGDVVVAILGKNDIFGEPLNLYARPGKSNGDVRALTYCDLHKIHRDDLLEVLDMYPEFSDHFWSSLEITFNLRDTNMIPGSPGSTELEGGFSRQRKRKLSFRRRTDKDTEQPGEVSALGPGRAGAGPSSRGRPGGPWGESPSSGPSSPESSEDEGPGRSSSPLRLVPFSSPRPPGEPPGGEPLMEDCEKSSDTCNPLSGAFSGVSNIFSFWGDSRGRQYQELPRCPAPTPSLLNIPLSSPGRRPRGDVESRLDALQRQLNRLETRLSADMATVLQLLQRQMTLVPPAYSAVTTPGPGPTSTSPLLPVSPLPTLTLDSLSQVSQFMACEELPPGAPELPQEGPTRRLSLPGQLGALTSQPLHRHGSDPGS

| SMILES | hERG current change (%, negative = inhibition) at 10uM [%] |
| --- | --- |
| COCCNCC(=O)N1CCCCCC1.O=C(O)C(=O)O | -24.6 |
| O=C(CN1CCN(c2ccccc2)CC1)Nc1ccc2c(c1)OCCO2 | 5.46 |
| O=C(Nc1nccs1)c1cc2c(s1)CCCCC2 | 6.98 |
| CCOc1ccccc1CN1CCN(Cc2nc3ccccc3s2)CC1CCO (centres unmarked) | -74.8 |
| O=C1N/C(=N\c2ccccn2)SC1Cc1ccc(Cl)cc1 (centres unmarked) | 4.11 |
| CSc1ccccc1C(=O)N1CCC(CCC(=O)NC2CC2)CC1 | 11.6 |
| COCCN1CCN(Cc2cn(C)nc2-c2ccc(Oc3ccccc3)cc2)CC1 | -65.2 |
| O=C(Nc1ccc([N+](=O)[O-])cc1)c1nc[nH]c1C(=O)NC1CCCCC1 | 16.2 |
| Cc1cc(C)nc(SCCC(=O)Nc2ccc(F)cc2)n1 | 7.84 |
| Cc1cc(C(=O)NNC(=O)CCCOc2ccccc2)c(C)o1 | 0.675 |
| CCN(CC(=O)NCc1cccs1)C(=O)c1ccc([N+](=O)[O-])o1 | -33.8 |
| O=C(NCCN1CCN(C(=O)c2cccc(Br)c2)CC1)C(=O)NCc1ccccc1 | -70 |
| COc1cccc2cc(C(=O)NC(C)c3ccccc3)c(=O)oc12 (centres unmarked) | 16.3 |
| COc1ccc(NS(=O)(=O)c2cc3c4c(c2)C(C)C(=O)N4CCC3)cc1 (centres unmarked) | 10.3 |
| CC(C)(C)n1nnnc1C(c1cccs1)N(Cc1cccnc1)Cc1ccccc1Cl (centres unmarked) | -11.4 |
| CC(=O)/C=C(\C)Nc1ccccc1O | 21.3 |
| COc1ccccc1C(=O)NNC(=O)C1CC=CCC1 (centres unmarked) | 18.7 |
| CCOC(=O)N1CCN(C(=O)Cn2ccc3c(OC)cccc3c2=O)CC1 | 6.78 |
| CCOC(=O)C1(CCOc2ccccc2)CCN(Cc2ccc(C(=O)OC)cc2)CC1 | -49.9 |
| CC(C(=O)Nc1ccccc1F)N1CCN(C)CC1.O=C(O)C(=O)O (centres unmarked) | 11.9 |
| Cc1nc2ccccc2c2oc(C(=O)NCCN3CCN(C)CC3)cc12 | 12.4 |
| Cc1ccc(C2CC(=O)C(C=NCCN3CCN(C(=S)Nc4ccc(F)cc4)CC3)=C(O)C2)cc1 (centres unmarked) | -58.6 |
| Cc1c(NC(=O)C(C)n2cc([N+](=O)[O-])cn2)c(=O)n(-c2ccccc2)n1C (centres unmarked) | 19.4 |
